In PubChem BioAssay (NCI):
The panel holds about 83,000 compounds, 20% with a hit somewhere; the sample as a whole holds those more often.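 Percent growth is the endpoint: 0 to 100 indicates growth inhibition (40 means 60% inhibition), 0 means no net growth, and negative values indicate cell death.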 Values without a mark were called inactive. The source made the active and inactive calls. Rule for the calls: active = growth percent below 10; inactive = the rest.

Each compound was assayed on HOP-62 NSCLC (assay: NCI-60 one-dose screen, 48 h (100 = growth as untreated, 0 = no growth, -100 = all killed)). Conditions: 10 µM unless noted.
For `COc1cc2oc(-c3cccc(NC(=O)c4cc(N)ccc4Cl)c3)cc(=O)c2c(OC)c1OC`, the growth was 111%. Compound `CC(C)(C)n1cc(-c2ccnc(NCCCNS(=O)(=O)c3cccc(F)c3)n2)c(-c2ccc(Cl)c(O)c2)n1` has a growth of 111%. `COc1cccc2cc(-c3cc4ccccc4[nH]3)/c(=N\NC(=O)c3ccc(Cl)cc3)oc12` showed a growth of 31.3%. For `Nc1nc(Nc2ccccc2SSc2ccccc2Nc2nc(N)nc(-c3ccc4ccccc4c3)n2)nc(-c2ccc3ccccc3c2)n1`, the growth was 28.8%. `O=C(CN1CCN(c2cc(=O)n(-c3ccccc3)c3ccccc23)CC1)Nc1nc(-c2ccccc2)cs1` was tested, and the growth was 66.4%. With `CC(Nc1c(C#N)cnc2ccc(-c3cnc(N)nc3)cc12)c1ccccc1` (centres undefined) the growth was 10.6%. For `CC(=O)Nc1cccc(Nc2nc(N[C@H](C)c3ccccc3)c3ccccc3n2)c1`, the growth was 72.6%. In the case of `CNC1CCc2c(sc(NC(=O)c3ccc(C(C)(C)C)cc3)c2C(N)=O)C1` (centres undefined), the growth is reported as 38.4%. With `COc1cc(OC)cc(C(=O)Nc2cccc(C#Cc3cccc4[nH]nc(N)c34)c2)c1` the growth was 39%. In the case of `COc1c(N2CC3CCCNC3C2)c(F)cc2c(=O)c(C(=O)N/N=C/c3ccccc3)cn(C3CC3)c12` (centres undefined), the growth is reported as 96.6%. Work on `COc1ccccc1-n1cc(C#N)c(N)c1C(=O)c1ccc(Br)cc1` yielded a growth of 63.5%. For `Nc1nc(-c2cccc([N+](=O)[O-])c2)c(N=Nc2ccccc2)s1`, the growth was 80.6%. In the case of `COc1ccc(-c2nc3ccc(-c4nnc(SCC(=O)Nc5ccc(C(=O)/C=C/c6ccc(Cl)cc6)cc5)o4)cc3[nH]2)cc1`, the growth is reported as 99.5%. In the case of `CCCCCCCn1cc2c(NCCc3ccccc3)ncnc2n1`, the growth is reported as 94.1%. Compound `COc1ccc(-c2nc3cc(Cl)c(Cl)cc3n2CC(=O)N=Nc2c(O)[nH]c3ccc(OC)cc23)cc1` has a growth of 43.2%. `CN1CCN(Cc2ccc(NC(=O)c3cncc(C#Cc4cnn5cccnc45)c3)cc2C(F)(F)F)CC1` was tested, and the growth was 10.2%. `Cc1cc(C)c(N2C(=O)CC(Nc3ccc(Cl)cc3Cl)C2=O)c(C)c1` (centres undefined) gave a growth of 104%. `CC(=O)Nc1cccc(Nc2nc(N[C@@H](C)c3ccccc3)c3ccccc3n2)c1` was tested, and the growth was 33.9%. With `COc1cc(-c2nn(C(C)(C)C)cc2-c2ccnc(NCCCNS(=O)(=O)c3cccc(F)c3)n2)ccc1Cl` the growth was 65.4%. `NC(=O)c1cccc(-n2ccc3cc(NC(=O)Nc4ccc(N5CCOCC5)c(C(F)(F)F)c4)ccc32)n1` was tested, and the growth was 1.56% (active). With `O=S(=O)(Nc1cccc2ccccc12)c1ccc(-c2cnc(C3CC3)o2)cc1` the growth was 39.3%. Work on `CCOC(=O)c1c(N)c(C#N)cn1-c1cc(OC)c(OC)c(OC)c1` yielded a growth of 101%. `COc1ccc([C@H]2c3[nH]c4ccccc4c3C[C@H]3C(=O)N(C4CCN(Cc5c(Cl)cccc5Cl)CC4)CC(=O)N23)c(OC)c1` gave a growth of 93.2%. `COc1ccc2c(c1)c(-c1cc(N)n3nc(-c4cn(C)c5ccc(OC)cc45)cc3n1)cn2C` showed a growth of 103%. In the case of `COc1cc2c(cc1OC)C(Sc1ccc(C)cc1)c1c(nc(N)c(C#N)c1N)O2` (centres undefined), the growth is reported as -1.58% (active). Work on `C[C@@H](Nc1c(C#N)cnc2ccc(-c3cnc(Cl)c(NS(C)(=O)=O)c3)cc12)c1ccccc1` yielded a growth of 11.6%. `Cc1ccc(NC(=O)N[C@@H](Cc2cc(F)cc(F)c2)C(=O)NC2C(=O)N3C[C@H](O)C[C@H]3C(=O)N3CCCC[C@H]3C(=O)N[C@@H](CO)C(=O)N3C[C@H](C)C[C@H]3C(=O)O[C@H]2C)c(F)c1` (some centres undefined) gave a growth of 48.3%. `O=C(NCc1ncc[nH]1)c1ccc(-c2nc3ccc4[nH]ncc4c3c3c2CCCC3)cc1` showed a growth of 17.8%. With `CCO/C=N/C1=C(C#N)C(c2ccc(F)cc2)c2sc3c(C)cccc3c2O1` (centres undefined) the growth was 28.3%. Work on `c1cn2c(ccc3nc(-c4cn[nH]c4)c4c(c32)CCCC4)n1` yielded a growth of 71.8%. For `O=c1[nH]c2ccccc2cc1CSc1ccccc1Nc1nccc(-c2ccc(Cl)cc2)n1`, the growth was 95.6%. `Cn1ccnc1C(=O)/C=C/c1ccc(NC(=O)c2c(F)c(F)c(F)c(F)c2F)cc1` showed a growth of 120%. `Cc1noc(C)c1CSc1nc2ccccc2n1-c1ccccc1` gave a growth of 69%. For `Cn1cc(CNc2nc3ccc(OC/C(=C/F)CN)cc3o2)ccc1=O`, the growth was 109%. `CC(C)(C)CC(C)(C)n1nnnc1C(Nc1nccs1)c1cc2cccc3ccc4cccc1c4c32` (centres undefined) gave a growth of 89%. `COc1ccc(/C(N)=N/C(N)=N/c2nc3ccccc3s2)cc1` was tested, and the growth was 24.5%. For `COc1ccc(-c2nn(-c3ccc(S(C)(=O)=O)cc3)cc2/C=N/O)cc1`, the growth was 109%. `CCOc1cccc(-c2nc3sccn3c2-c2ccnc(S(C)(=O)=O)n2)c1` gave a growth of 100%. `O=C(c1ccc(Cl)cc1)C1[C@H](c2ccc(Cl)cc2)[C@@H](c2ccccc2)NC12C(=O)Nc1ccccc12` (some centres undefined) gave a growth of 69.6%.
